# Results as given in article PMC4336329 (PLoS ONE, 2015).
# In all, about 310,000 compounds went through this assay and about 14,000 (4.5%) showed an effect of 50% or more. Effects have a minus sign here. The entries come from a sample that favours strong results as a whole.
# Biological target: human ether-à-go-go-related gene (hERG) potassium channel (human, UniProt Q12809)
# Assay: primary screen, population patch clamp on CHO cells stably expressing hERG; higher = less effect of the substance
# 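Note: peak tail current of the secondary pulse compared with the same well before compound.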
# human ether-à-go-go-related gene (hERG) potassium channel, sequence (Q12809 whole entry, looked up): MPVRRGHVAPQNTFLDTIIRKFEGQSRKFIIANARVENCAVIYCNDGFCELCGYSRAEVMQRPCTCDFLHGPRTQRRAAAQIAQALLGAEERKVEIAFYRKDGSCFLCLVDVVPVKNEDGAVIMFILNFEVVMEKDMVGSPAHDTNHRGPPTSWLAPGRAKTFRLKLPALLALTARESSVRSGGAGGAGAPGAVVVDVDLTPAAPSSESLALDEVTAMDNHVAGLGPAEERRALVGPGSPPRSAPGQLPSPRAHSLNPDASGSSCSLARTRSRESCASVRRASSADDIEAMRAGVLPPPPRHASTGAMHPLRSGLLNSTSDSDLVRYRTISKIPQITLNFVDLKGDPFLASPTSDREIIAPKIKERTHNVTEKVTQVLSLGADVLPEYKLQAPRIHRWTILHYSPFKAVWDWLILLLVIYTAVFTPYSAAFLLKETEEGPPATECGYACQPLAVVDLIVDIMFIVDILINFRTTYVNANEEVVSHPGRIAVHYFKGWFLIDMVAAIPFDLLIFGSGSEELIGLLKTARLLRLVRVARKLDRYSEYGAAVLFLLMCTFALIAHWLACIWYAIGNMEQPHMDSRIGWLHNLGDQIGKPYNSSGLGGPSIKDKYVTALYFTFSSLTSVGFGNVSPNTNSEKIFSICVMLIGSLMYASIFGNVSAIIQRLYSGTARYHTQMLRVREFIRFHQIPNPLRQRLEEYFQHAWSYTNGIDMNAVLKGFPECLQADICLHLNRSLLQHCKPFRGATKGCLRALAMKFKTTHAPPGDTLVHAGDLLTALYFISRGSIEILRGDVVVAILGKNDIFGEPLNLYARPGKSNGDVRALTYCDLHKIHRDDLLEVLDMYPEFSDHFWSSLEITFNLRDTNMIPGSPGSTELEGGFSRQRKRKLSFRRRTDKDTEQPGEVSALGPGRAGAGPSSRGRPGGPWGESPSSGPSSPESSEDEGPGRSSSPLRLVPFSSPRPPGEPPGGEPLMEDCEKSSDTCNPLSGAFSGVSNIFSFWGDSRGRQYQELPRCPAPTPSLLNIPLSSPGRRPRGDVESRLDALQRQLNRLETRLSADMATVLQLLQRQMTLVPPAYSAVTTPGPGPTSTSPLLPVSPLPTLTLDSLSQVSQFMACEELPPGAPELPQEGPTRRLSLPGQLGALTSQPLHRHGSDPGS
row,Compound,"hERG current change (%, negative = inhibition) at 10uM"
1,C#CCn1cnc2c(cnn2-c2ccc(C)c(C)c2)c1=O,3.21%
2,CCc1ccccc1NC(=O)Cn1nc(C(F)(F)F)c2c1CCC2,7.74%
3,CCS(=O)(=O)Nc1ccc(Cc2ccc(NS(=O)(=O)CC)cc2)cc1,-7.91%
4,COC(=O)c1cc(S(=O)(=O)NCC2CCN(CCc3ccc(OC)cc3)CC2)c[nH]1,-67%
5,CCOC(=O)C1CCCN(Cc2ccc(OCc3ccccc3)cc2)C1.O=C(O)C(=O)O (stereo not shown),-40.6%
6,Cc1cccc(NC(=O)c2ccc3c(c2)C(=O)N(c2ccccc2C)C3=O)n1,-10.5%
7,O=C(Nc1cccc(F)c1)C1CCN(C(=O)c2ccc(Cl)cc2)CC1,-49.4%
8,CCCOc1ccc2oc(=O)c3c(c2c1)CCCN3C(=O)CN1CCN(C(=O)c2ccco2)CC1,-65.3%
9,CC(C)CC(C(=O)NC1CCCC1)N(Cc1ccc2c(c1)OCO2)C(=O)c1snc(C(N)=O)c1N (stereo not shown),-20.4%
10,NC(=O)c1ccsc1NC(=O)c1cccs1,-13.6%
11,CCCc1ccc(C(=O)N2CCN(c3ccccc3OCC)CC2)cc1,-56.3%
12,O=C(c1cc(-c2ccc(Cl)cc2)n[nH]1)N1CCN(C(=O)c2ccco2)CC1,-68.9%
13,COc1ccc2nc(NC(=S)NC(=O)c3ccco3)sc2c1,25.2%
14,CCOc1ccccc1NC(=O)C(Sc1ccccc1)c1ccccc1 (stereo not shown),9.32%
15,[N-]=[N+]=NC[C@H](c1ccccc1)N1CCN(Cc2ccccc2)CCC1=O,-0.754%
16,CCN(CC(=O)N1CCCCCC1)S(=O)(=O)c1ccc(Cl)cc1,-13.5%
17,CCOC(=O)C1(Cc2ccccc2C(F)(F)F)CCN(C(C)CSC)CC1 (stereo not shown),-48.2%
18,Cc1cc(C)cc(NS(=O)(=O)c2ccc(NC(=O)C3CCCCC3C(=O)O)cc2)c1 (stereo not shown),2.18%
19,O=C(CN(CCc1ccccc1)C(=O)Cn1nnc(-c2cccs2)n1)NCc1ccco1,-38.7%
20,O=C(N/N=C/c1c(O)ccc2ccccc12)c1cccnc1,7.7%
21,Cc1cccc(COc2ncnc3nc[nH]c23)c1,-6.73%

row,Compound,"hERG current change (%, negative = inhibition) at 10uM"
1,Br.CCn1c(=N)n(CC(=O)c2ccc(Br)s2)c2ccccc21,-69.3%
2,CCOc1c(Cl)cc(CNC(C)(C)CC(C)(C)C)cc1OC.Cl,-13.2%
3,CCSc1nnc(N2C(=O)CC(c3ccsc3)C3=C2CC(C)(C)CC3=O)s1 (stereo not shown),-6.24%
4,O=C(NCCCN1CCN(c2ccc(F)cc2)CC1)C1CCCN(c2ncnc3c2nc2n3CCCCC2)C1 (stereo not shown),-66.3%
5,CC(C(=O)N1CCC2(CC1)OCCO2)C1Sc2ccccc2NC1=O (stereo not shown),6.9%
6,Cc1ccc(N2CC(C(=O)N3CCc4ccccc4C3)CC2=O)cc1 (stereo not shown),-44.5%
7,O=C(CCNC(=O)c1ccc([N+](=O)[O-])cc1)Nc1ccccc1N1CCOCC1,-64.3%
8,CCNC(=O)NC(=O)CSc1nc2ccccc2n1CC(C)C,-4.02%
9,CSc1ccc(CN(C)C(=O)c2cccc(S(=O)(=O)N3CCN(Cc4ccccc4)CC3)c2)cc1,-1.76%
10,CCC1CCCCN1CCCNC(=O)C(C)n1nc(C)c2sc3ccccc3c2c1=O (stereo not shown),-69.8%
11,O=c1c2ccccc2nc2n1C(CBr)CS2 (stereo not shown),15.6%
12,COC(=O)c1ccc(CNC(=O)/C=C/c2cc([N+](=O)[O-])ccc2OC(F)F)cc1,6.89%
13,CC(=O)c1cc(O)c2ccccc2c1O,-2.58%
14,OCCCc1nc2n(n1)C(c1cccs1)C=C(c1ccccc1)N2 (stereo not shown),-38.5%
15,CCOC(=O)C1=C(C)NC(=S)NC1c1ccc(-c2cccc(Cl)c2C)o1 (stereo not shown),14.4%
16,CCCc1nnc(NC(=O)c2ccncc2)s1,-3.78%
17,COc1ccc(NC(=O)CNCCC2=CCCCC2)cc1,7.2%
18,COc1ccc(CNC(=O)[C@H](C)N2C(=O)N3CCc4c([nH]c5ccc(OC)cc45)[C@@]3(C)C2=O)cc1,9.36%
19,O=C(CSc1nnc(NCc2ccccc2)s1)NC1CCS(=O)(=O)C1 (stereo not shown),10.1%
20,CCN1CCCC1CNC(=O)C1CCN(Cc2nc(-c3cccc(Br)c3)oc2C)CC1 (stereo not shown),-9.4%
21,COc1ccc(C(=O)N2CCN(c3ccc(NC(=O)Cc4ccccc4)cc3)CC2)cc1,-31.8%

row,Compound,"hERG current change (%, negative = inhibition) at 10uM"
1,COc1cccc(C2=NOC(C(=O)Nc3ccc(OC)c(OC)c3)C2)c1 (stereo not shown),-11.8%
2,Cn1nc(C(=O)NCCCN2CCCCC2)c2c1-c1ccccc1SC2,-66%
3,CC(C)NS(=O)(=O)c1ccc(CCC(=O)N2CCc3ccccc3C2)cc1,-11.9%
4,O=C(CN(Cc1ccc(F)cc1)C(=O)c1csnn1)NCc1ccccc1,-31.6%
5,Cc1ccc([N+](=O)[O-])c(OCCN2CCC(Cc3ccccc3)CC2)c1.O=C(O)C(=O)O,-73%
6,COC(=O)c1c(NC(=O)CSc2nnc(-c3cccnc3)n2Cc2ccco2)sc(C)c1C,-59.3%
7,COc1ccc(C(O)P(=O)(OCC(C)C)c2ccc(N(C)C)cc2)c(OC)c1 (stereo not shown),-3.56%
8,Cc1ccc2nc(N3CCN(CCO)CC3)nc(-c3ccccc3)c2c1,-54.4%
9,Cc1ccc(SCC(=O)N2CCOCC2)cc1,4.71%
10,Cc1ccc(-n2cc(C(=O)c3ccccc3O)cn2)cc1,19.8%
11,Cc1nn(-c2ccccc2)c2c1C(c1cccc([N+](=O)[O-])c1)N(c1ccccc1)C(=O)N2 (stereo not shown),11.1%
12,O=C(CNC(=O)c1ccc(S(=O)(=O)N2CCCC2)cc1)N/N=C/c1ccc(Cl)cc1Cl,-3.34%
13,O=C(c1ccc(Br)cc1)N1CCC2(CC1)NCCc1[nH]cnc12,-65.8%
14,CC(=O)N[C@@H](C)C(=O)N1CCC(n2nccc2NC(=O)CCCc2ccccc2)CC1,-2.4%
15,COc1ccc(CNC(=O)[C@@H]2CC=C[C@@H]3CCN(Cc4ccc(Cl)c(Cl)c4)C(=O)[C@@H]32)cc1,-8.85%
16,Cc1ccc(N(CC(=O)NCc2ccco2)C(=O)CCC(=O)Nc2nccs2)c(C)c1,-22.5%
17,O=C(COc1ccc2ccccc2c1)N1CCN(C(=O)c2cccnc2)CC1,-25%
18,CCN(CC(=O)Nc1cc(Cl)ccc1C)C(=O)CCc1nc2ccccc2c(=O)[nH]1,-67.3%
19,O=C(Nc1cc(Cl)ccc1Oc1ccccc1)c1ccccc1F,-4.45%
